Laboratory results reported in PubChem BioAssay.
Calls of active or inactive are those of the source.

How the values were obtained:
[1] = compounds binding Alexa647 anti-His antibody – biochemical, small-molecule microarray, 635 nm fluorescence, artefact control for SMM control protein annotation, primary screen (AID 1128); details: higher = more signal;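 further: score merges feature fluorescence with signal-to-noise for each printed compound spot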
[2] = tested on: Human papillomavirus type 1a E7 protein (residues 1-88); assay: HPV1a E7 small-molecule binders, primary screen, biochemical, small-molecule microarray, residues 1-88, 635 nm (AID 1129); details: small-molecule microarray binding, fluorescence 635 nm; higher = more signal
[3] = target: Focal adhesion kinase 1 (Homo sapiens) (UniProt Q05397); assay: PTK2 protein binding on printed compound slides – biochemical, small-molecule microarray, 635/667 nm fluorescence, BSA, DTT, primary screen (AID 1130); details: 635 nm fluorescence, higher = more signal;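 further: composite of spot emission at 667 nm and signal to noise over triplicate slides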
[4] = tested on: Fibrinogen (Alexa647-labelled); assay: Alexa647-fibrinogen binding to printed small molecules – biochemical, small-molecule microarray, 635/667 nm fluorescence, artefact control for SMM control-protein annotation, profiling panel (AID 1131); details: fibrinogen-A647 binding fluorescence, higher = more signal;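 further: z-score merges 667 nm fluorescence with per-spot signal-to-noise over triplicate slides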
[5] = target: Follistatin (Homo sapiens) (UniProt P19883); assay: FST protein binding to printed compounds – biochemical, small-molecule microarray, 635/667 nm fluorescence, primary screen (AID 1132); details: 635 nm fluorescence, higher = more signal
[6] = target: Fibroblast growth factor 2 (Homo sapiens) (UniProt P09038); assay: basic fibroblast growth factor binding to printed compounds – biochemical, small-molecule microarray, 635/667 nm fluorescence, primary screen (AID 1133); details: FGF2, fluorescence 635/667, higher = more signal
[7] = JC-1 mitochondrial potential readout, lung cancer cells – cell-based, A549, JC-1 fluorescence, basal, 24 h, 100 nL, profiling panel (AID 1138); details: higher = more signal;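 further: A549 lung adenocarcinoma cells under basal conditions with no added stimulus; test concentration not given here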
Lefty1 = Lefty1 protein binding to printed compounds – biochemical, small-molecule microarray, 635/667 nm fluorescence, primary screen (AID 1139); details: fluorescence 635/667, higher = more signal
[8] = tested on: wheat germ agglutinin (Triticum aestivum), Alexa647-labelled; assay: Alexa647-WGA lectin binding to printed small molecules – biochemical, small-molecule microarray, 635/667 nm fluorescence, artefact control for SMM control-protein annotation, profiling panel (AID 1140); details: WGA-A647 binding, 635 nm fluorescence, higher = more signal;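 further: score merges 667 nm feature emission with signal to noise over triplicate slides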
[9] = target: Luciferin 4-monooxygenase (Photinus pyralis) (UniProt P08659); assay: inhibition of purified Photinus pyralis luciferase – biochemical, luminescence, purified enzyme, 2006 set, primary screen (AID 1141); details: purified firefly luciferase, SteadyGlo luminescence, 30 min; higher = more signal, called active from +8 up or from −8 down;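 further: cell-free assay with purified firefly luciferase at 100 ng per well in PBS; test concentration not given here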
Sequence of Luciferin 4-monooxygenase (Photinus pyralis) (P08659 whole entry, looked up): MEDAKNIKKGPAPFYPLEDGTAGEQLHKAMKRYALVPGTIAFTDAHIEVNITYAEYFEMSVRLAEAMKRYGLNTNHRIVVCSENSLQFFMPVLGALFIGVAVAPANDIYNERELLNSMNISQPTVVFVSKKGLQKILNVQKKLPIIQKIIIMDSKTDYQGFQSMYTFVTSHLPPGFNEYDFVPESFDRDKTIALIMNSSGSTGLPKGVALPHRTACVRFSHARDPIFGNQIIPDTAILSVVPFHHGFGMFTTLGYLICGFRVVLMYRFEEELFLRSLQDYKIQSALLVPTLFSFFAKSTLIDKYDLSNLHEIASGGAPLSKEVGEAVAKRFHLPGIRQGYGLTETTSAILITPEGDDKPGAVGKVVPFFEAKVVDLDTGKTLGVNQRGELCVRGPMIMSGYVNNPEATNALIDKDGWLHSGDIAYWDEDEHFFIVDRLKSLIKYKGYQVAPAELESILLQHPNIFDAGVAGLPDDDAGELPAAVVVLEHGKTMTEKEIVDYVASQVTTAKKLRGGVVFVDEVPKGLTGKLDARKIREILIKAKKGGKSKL

Sequence of Fibroblast growth factor 2 (Homo sapiens) (P09038 whole entry, looked up): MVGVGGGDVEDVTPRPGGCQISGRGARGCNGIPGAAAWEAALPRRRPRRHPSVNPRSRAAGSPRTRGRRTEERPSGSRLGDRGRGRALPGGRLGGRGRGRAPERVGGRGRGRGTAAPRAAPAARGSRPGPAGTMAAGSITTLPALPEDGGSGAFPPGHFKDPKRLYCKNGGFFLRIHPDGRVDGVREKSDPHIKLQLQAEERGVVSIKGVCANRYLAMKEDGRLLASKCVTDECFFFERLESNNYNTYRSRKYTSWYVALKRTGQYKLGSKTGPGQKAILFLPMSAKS
Sequence of Focal adhesion kinase 1 (Homo sapiens) (Q05397 whole entry, looked up): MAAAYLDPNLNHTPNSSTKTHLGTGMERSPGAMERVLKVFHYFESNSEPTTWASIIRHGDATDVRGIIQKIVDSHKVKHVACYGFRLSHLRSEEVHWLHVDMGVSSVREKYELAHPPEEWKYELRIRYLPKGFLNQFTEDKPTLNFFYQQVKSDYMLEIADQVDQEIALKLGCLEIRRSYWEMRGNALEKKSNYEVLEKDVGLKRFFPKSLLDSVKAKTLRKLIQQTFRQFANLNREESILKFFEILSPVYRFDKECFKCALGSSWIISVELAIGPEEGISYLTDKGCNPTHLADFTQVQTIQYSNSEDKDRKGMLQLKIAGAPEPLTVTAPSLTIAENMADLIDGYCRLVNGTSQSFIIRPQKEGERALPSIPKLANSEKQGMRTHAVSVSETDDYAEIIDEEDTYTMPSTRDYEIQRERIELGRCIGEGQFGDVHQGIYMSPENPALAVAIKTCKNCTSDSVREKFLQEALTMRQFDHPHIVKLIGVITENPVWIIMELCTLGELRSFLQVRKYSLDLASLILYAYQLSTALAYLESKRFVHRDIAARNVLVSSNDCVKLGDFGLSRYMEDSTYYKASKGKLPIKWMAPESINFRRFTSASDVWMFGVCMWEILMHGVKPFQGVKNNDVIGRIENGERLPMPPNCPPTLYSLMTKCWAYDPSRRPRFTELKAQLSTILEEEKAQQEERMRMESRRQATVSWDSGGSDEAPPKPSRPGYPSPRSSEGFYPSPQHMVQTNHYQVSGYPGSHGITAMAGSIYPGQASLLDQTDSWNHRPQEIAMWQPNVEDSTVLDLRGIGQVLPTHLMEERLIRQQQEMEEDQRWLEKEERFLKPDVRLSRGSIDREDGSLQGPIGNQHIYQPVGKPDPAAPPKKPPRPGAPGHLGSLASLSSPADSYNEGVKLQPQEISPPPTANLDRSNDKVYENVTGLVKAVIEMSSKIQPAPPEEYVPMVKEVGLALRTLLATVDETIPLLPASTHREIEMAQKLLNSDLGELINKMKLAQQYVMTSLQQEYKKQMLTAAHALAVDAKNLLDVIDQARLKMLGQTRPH
Sequence of Follistatin (Homo sapiens) (P19883 whole entry, looked up): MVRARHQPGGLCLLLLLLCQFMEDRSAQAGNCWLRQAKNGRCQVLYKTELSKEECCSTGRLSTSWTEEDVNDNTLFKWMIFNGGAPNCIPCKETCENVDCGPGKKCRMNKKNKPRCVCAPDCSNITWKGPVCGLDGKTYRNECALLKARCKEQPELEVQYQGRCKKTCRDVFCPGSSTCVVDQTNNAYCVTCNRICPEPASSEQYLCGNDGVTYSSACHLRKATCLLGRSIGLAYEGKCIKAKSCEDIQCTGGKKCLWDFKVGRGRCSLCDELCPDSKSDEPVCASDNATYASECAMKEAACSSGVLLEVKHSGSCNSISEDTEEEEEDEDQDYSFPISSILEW

SMILES | composite z-score [1] | composite z-score [2] | composite z-score [3] | composite z-score [4] | composite z-score [5] | composite z-score [6] | z-score [7] | composite z-score (Lefty1) | composite z-score [8] | z-score [9]
COC(=O)C1N=C(c2ccc(OCCCO)cc2)N(c2ccccc2)O1 (stereo not given) | 1.91 | 1.15 | -0.0976 | 0.992 | 1.33 | 1.76 | 1.8 | 0.156 | 1.29 | -7.36 (inactive)
O=C(NCC(O)CO)[C@@]1(CCS(=O)(=O)c2ccccc2)COC(c2ccc(OCCCO)cc2)=N1 (stereo not given in full) | 2.29 | 1.17 | 0.204 | 0.904 | 1.36 | 1.28 | -0.583 | -0.682 | 0.41 | 0.405 (inactive)
COC(=O)[C@@]1(Cc2ccc(OC)cc2)[C@H]2c3cc(C(=O)N4CCCC4)n(Cc4ccc(OC(F)(F)F)cc4)c3C[C@H]2CN1C(=O)c1ccccc1 | 1.36 | -0.376 | -0.438 | 1 | 0.451 | -0.702 | 0.691 | -0.683 | 1.09 | 2.03 (inactive)
CCN(CC)c1ccc(N2CC=CC34O[C@@H]5/C=C\CCC(C)OC(=O)C5[C@H]3C(=O)N(C(C)CO)[C@@H]4C2=O)cc1 (stereo not given in full) | -0.361 | -0.935 | 0.212 | -0.145 | 0.565 | -0.0619 | 0.723 | 0.321 | -0.663 | -1.5 (inactive)
C[C@]1(C(=O)NCC(F)(F)F)c2ccccc2C(=O)N(Cc2ccccc2)[C@H]1c1ccc(CO)cc1 | 1.09 | -0.634 | -0.712 | -1.32 | -0.684 | -1.02 | -0.0626 | -1.25 | -0.68 | 0.857 (inactive)
CN1C(=O)C2C=CC(C(O)c3cc(C(F)(F)F)cc(C(F)(F)F)c3)N(NC(=O)OC(C)(C)C)C2C1=O (stereo not given) | 1.12 | 1.2 | 0.753 | 0.982 | 1.27 | -0.396 | 0.717 | 0.369 | 0.713 | 0.75 (inactive)
COC(=O)[C@@]1(Cc2ccccc2CN=[N+]=[N-])N=C(c2ccc(OCCCO)cc2)O[C@H]1c1ccccc1CN=[N+]=[N-] | -0.242 | 0.113 | -0.198 | -0.819 | -0.261 | -0.167 | -0.546 | -1.09 | 0.495 | -2.23 (inactive)
CCOC(=O)C[C@H]1[C@H](OC(=O)c2ccc(C(=O)c3ccccc3)cc2)[C@@H](NC(=O)CC(C)C)c2cc(OCCCO)ccc2N1C(=O)Cc1ccc(OC)cc1 | 0.201 | 0.766 | 0.721 | 0.286 | 0.264 | 0.194 | 0.911 | -0.215 | 0.675 | -0.563 (inactive)
C[C@@]12COC[C@]13C=C(Br)[C@H](C2)[C@@]1(CO1)C3=O | 0.0359 | -1.59 | -0.306 | -0.376 | -0.222 | -0.757 | 1.02 | -0.0487 | -0.388 | 0.198 (inactive)
C=C(/C(=C/C[C@@H](OC(=O)c1ccncc1)c1cccc(OCCO)c1)c1cnc2ccccc2c1)C(C)C | 0.787 | 1.09 | 0.329 | 0.807 | 1.42 | 2.01 | 1.02 | 1.2 | 1.29 | -1.47 (inactive)
O=C1O[C@H](c2ccccc2)[C@H](c2ccccc2)N2[C@H]1[C@@H](C(=O)N1CCCCCCC1)[C@]1(C(=O)Nc3ccc(C#CC4(O)CCCCCC4)cc31)[C@H]2c1ccccc1OCCO | 2.25 | 1.35 | 3.94 | 0.713 | 1.62 | 0.121 | 0.589 | 1.92 | 1.71 | 1.03 (inactive)
